Experimental findings from PubChem BioAssay (EPA / NIEHS) are described below.

Inconclusive results are not listed. Active and inactive are the calls of the source. Rule for the calls: active = hit-call score of the fitted dose curve at least 0.9, where 1 is the maximum; inconclusive = response in the unintended direction; inactive = score below 0.9.

Sequence of human Ephrin type-B Receptor 2 (EphB2), EPHB2 (gene 2048) (P29323 whole entry, looked up): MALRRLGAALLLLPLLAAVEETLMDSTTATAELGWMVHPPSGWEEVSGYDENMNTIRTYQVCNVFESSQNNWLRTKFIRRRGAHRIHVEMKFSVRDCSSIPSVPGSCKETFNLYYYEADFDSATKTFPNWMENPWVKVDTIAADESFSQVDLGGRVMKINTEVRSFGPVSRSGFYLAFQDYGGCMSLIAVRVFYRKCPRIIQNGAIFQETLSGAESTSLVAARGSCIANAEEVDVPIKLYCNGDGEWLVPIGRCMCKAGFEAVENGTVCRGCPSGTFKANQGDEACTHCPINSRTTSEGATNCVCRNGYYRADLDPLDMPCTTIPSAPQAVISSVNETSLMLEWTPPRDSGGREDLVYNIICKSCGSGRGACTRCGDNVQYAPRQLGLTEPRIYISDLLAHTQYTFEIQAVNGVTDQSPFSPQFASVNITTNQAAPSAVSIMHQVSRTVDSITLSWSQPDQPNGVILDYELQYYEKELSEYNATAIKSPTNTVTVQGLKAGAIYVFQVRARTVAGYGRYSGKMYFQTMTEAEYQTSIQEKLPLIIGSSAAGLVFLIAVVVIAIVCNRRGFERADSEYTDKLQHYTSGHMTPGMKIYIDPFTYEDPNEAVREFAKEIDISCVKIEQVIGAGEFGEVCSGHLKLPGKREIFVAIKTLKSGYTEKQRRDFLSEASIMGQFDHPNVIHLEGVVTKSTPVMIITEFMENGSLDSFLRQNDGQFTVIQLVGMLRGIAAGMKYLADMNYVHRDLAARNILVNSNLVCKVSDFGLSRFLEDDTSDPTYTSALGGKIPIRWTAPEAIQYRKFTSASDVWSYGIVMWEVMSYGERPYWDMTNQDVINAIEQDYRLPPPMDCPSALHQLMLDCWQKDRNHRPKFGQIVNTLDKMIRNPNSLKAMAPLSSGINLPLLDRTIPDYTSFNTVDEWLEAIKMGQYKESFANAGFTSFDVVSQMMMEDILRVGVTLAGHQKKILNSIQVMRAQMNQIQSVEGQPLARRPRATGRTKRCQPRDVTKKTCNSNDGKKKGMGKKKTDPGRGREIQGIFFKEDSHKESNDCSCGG

This assay has as its target human Ephrin type-B Receptor 2 (EphB2), EPHB2 (gene 2048) (UniProt P29323). Description: NVS_ENZ_hEphB2: NovaScreen (NVS) Enzymatic Assay for human Ephrin type-B Receptor 2 (EphB2) (AID 2283156). As to the method:
NVS_ENZ_hEphB2 is a biochemical, single-readout assay that uses extracted gene-proteins in a cell-free assay. Measurements were taken 1 hour after chemical dosing in a 384-well plate.NVS_ENZ_hEphB2 is one of one assay component(s) measured or calculated from the NVS_ENZ_hEphB2 assay. It is designed to make measurements of enzyme activity, a form of enzyme reporter, as detected with fluorescence intensity signals by Fluorescence and electrophoretic mobility shift technology.Data from the assay component NVS_ENZ_hEphB2 was analyzed into 1 assay endpoint. This assay endpoint, NVS_ENZ_hEphB2, was analyzed in the positive analysis fitting direction relative to DMSO as the negative control and baseline of activity. Using a type of enzyme reporter, loss-of-signal activity can be used to understand changes in the enzymatic activity as they relate to the gene EPHB2. Furthermore, this assay endpoint can be referred to as a primary readout, because this assay has produced multiple assay endpoints where this one serves a enzymatic activity function. To generalize the intended target to other relatable targets, this assay endpoint is annotated to the kinase intended target family, where the subfamily is receptor tyrosine kinase.
Binding assays used specific radioligands (tritiated, iodinated) with non-radioactive competitive displacement ligands in agonist or antagonist protocols (as indicated) and various reference compounds and inhibitors to titrate specific binding to receptors and transporters. Most enzyme assays (CYPs, kinases, phosphatases, proteases, HDACs) used recombinant protein and specific substrates (fluorescence mostly, some colorimetric and radioactive) and inhibitors, followed by a biochemical separation of substrate and product. All assays for the biochemical HTS were initially run in duplicate at a single concentration (10 uM for CYP450 assays and 25 uM for all others). Assay-chemical combinations meeting a pre-defined threshold (e.g., 30% inhibition and other criteria defined below) were then run in singleton concentration-response format with maximum concentration of 20 uM for CYPs and 50 uM for all others. Each assay was run with positive and negative controls, and concurrent controls on every plate. The follow-up (secondary) screen tested active chemical-pairs in concentration series, as well as a few additional assays not tested in the primary screen, some selected negative inactives, and several cases re-run in the concentration series for confirmatory purposes.
As for `CC(C)(c1ccc(O)cc1)c1ccc(O)cc1`, the molecule was classed as inactive.

In the case of `CCOC(=O)CC(CC(=O)OCC)(OC(C)=O)C(=O)OCC`, the result was inactive.

For `Oc1ccc(C(c2ccc(O)cc2)C(Cl)(Cl)Cl)cc1`, the result was inactive.

With `CCCCCCCC/C=C\CCCCCCCC(=O)OC[C@@H](O)[C@H]1OC[C@H](O)[C@H]1O`, the AC50 was 6.52 µM (active).

Take `Cc1ccc(N)cc1O`: the molecule was called inactive.

With `COc1cc(C(=O)NC2CCN(C)CC2)ccc1Nc1ncc2c(n1)N(C1CCCC1)CC(F)(F)C(=O)N2C`, the result was inactive.

Turning to `CN(C)C(=O)NC1(c2ccccc2)CCN(CCC[C@]2(c3ccc(Cl)c(Cl)c3)CCCN(C(=O)c3ccccc3)C2)CC1`, the molecule was classed as inactive.

Regarding `CCCCCCC(C)OC(=O)COc1nc(F)c(Cl)c(N)c1Cl` (stereo unspecified), the call was inactive.

For `Clc1nc(Cl)c(Cl)c(Cl)c1Cl`, the molecule was classed as inactive.

Consider `COCCO`, for which the call was inactive.

For `Cc1[nH]nc2c1N=C(c1ccccc1Cl)c1cc([N+](=O)[O-])ccc1N2`, the outcome was inactive.
